Test results: PubChem BioAssay (NCI)
About 79,000 compounds went through this panel and 15% of them were active in at least one assay; those are over-represented in the sample as a whole. Active and inactive are the calls of the source. Rule as the data show it: active = growth inhibition above about 70%; inactive = the rest.

Key:
[1] = NCI Yeast Anticancer Drug Screen. Data for the wt1 strain (AID 149);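 also: 0% = growth of vehicle-treated wt1 cultures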; details: S. cerevisiae wt1 strain (SPY 50644) growth inhibition, stronger effect = higher value
Outline: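 Growth inhibition read against vehicle controls after compound exposure of the wt1 yeast strain.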

[2] = NCI Yeast Anticancer Drug Screen. Data for the rad50EPP+ strain (AID 151);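 also: 0% = growth of vehicle-treated control cultures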; details: S. cerevisiae rad50 mutant strain, stronger effect = higher value
Outline: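 rad50EPP+ yeast treated with test compounds. Readout: growth vs vehicle control.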

[3] = NCI Yeast Anticancer Drug Screen. Data for the mgt1 strain (AID 153); details: S. cerevisiae mgt1 mutant growth inhibition, stronger effect = higher value
Outline: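 Growth inhibition relative to vehicle controls was scored for the mgt1 yeast strain after compound exposure.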

[4] = NCI Yeast Anticancer Drug Screen. Data for the rad50 strain (AID 155);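 also: 0% = growth of vehicle-only cultures of the same strain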; details: S. cerevisiae rad50 strain growth inhibition, stronger effect = higher value
Outline: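 Readout: growth inhibition relative to vehicle-treated cultures. Compound exposure was carried out in a genetically defined yeast strain deficient in DNA damage repair.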

[5] = NCI Yeast Anticancer Drug Screen. Data for the mec2-1 strain (AID 157); details: S. cerevisiae mec2-1 strain, stronger effect = higher value
Outline: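 Growth inhibition is read against vehicle-treated controls after compound exposure of the mec2-1 yeast strain, which is defective in DNA damage repair or cell cycle control.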

[6] = NCI Yeast Anticancer Drug Screen. Data for the rad14 strain (AID 159);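 also: 0% = growth of vehicle-treated control cultures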; details: S. cerevisiae rad14 strain growth inhibition, stronger effect = higher value
Outline: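 Growth inhibition vs vehicle controls; genetically altered yeast strain (DNA damage repair defect) treated with test compounds.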

[7] = NCI Yeast Anticancer Drug Screen. Data for the sgs1 mgt1 strain (AID 161);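 also: 0% = growth of cultures given vehicle only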; details: S. cerevisiae sgs1 mgt1 strain, stronger effect = higher value
Outline: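 Growth of a repair-deficient yeast mutant was monitored after compound treatment and expressed as inhibition relative to vehicle-treated cultures.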

[8] = NCI Yeast Anticancer Drug Screen. Data for the CLN2oe strain (AID 163);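 also: 0% = growth of vehicle-only control cultures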; details: S. cerevisiae CLN2oe strain, stronger effect = higher value
Outline: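 Compound-treated yeast; growth vs vehicle ctrl = % inhibition. Genetically altered strain (cell-cycle control).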

[9] = NCI Yeast Anticancer Drug Screen. Data for the cln2 rad14 strain (AID 165);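 also: 0% = growth equal to vehicle treated cultures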; details: S. cerevisiae cln2 rad14 strain, stronger effect = higher value
Outline: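 Growth inhibition, relative to vehicle-treated controls, is the read-out. The test organism is a yeast strain with defined genetic alterations, cln2 rad14.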

[10] = NCI Yeast Anticancer Drug Screen. Data for the bub3 strain (AID 167); details: S. cerevisiae bub3 mutant strain, stronger effect = higher value
Outline: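 Readout: yeast growth inhibition, expressed relative to vehicle-only wells. The test organism is a mutant strain from a panel with lesions in DNA repair or checkpoint genes.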

[11] = NCI Yeast Anticancer Drug Screen. Data for the wt2 strain (AID 169);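 also: 0% = growth of vehicle-treated yeast cultures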; details: S. cerevisiae wt2 strain growth inhibition, stronger effect = higher value
Outline: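 Compound exposure of yeast; growth compared with vehicle controls; inhibition reported.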

[12] = NCI Yeast Anticancer Drug Screen. Data for the mlh1 strain (AID 171);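 also: 0% = growth of vehicle-treated control cultures of the same strain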; details: S. cerevisiae mlh1 strain growth inhibition, stronger effect = higher value
Outline: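 Compounds are applied to a genetically altered yeast strain, and its growth is compared with that of vehicle-treated cultures to give percent inhibition.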

[13] = NCI Yeast Anticancer Drug Screen. Data for the sgs1 strain (AID 173);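 also: 0% = growth of vehicle-only control cultures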; details: S. cerevisiae sgs1 mutant, stronger effect = higher value
Outline: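 Compounds applied to genetically altered yeast; growth compared with vehicle-treated cultures to give % inhibition.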

[14] = NCI Yeast Anticancer Drug Screen. Data for the mlh1 rad18 strain (AID 175); details: S. cerevisiae mlh1 rad18 strain growth inhibition, stronger effect = higher value
Outline: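 Cells of a genetically altered yeast strain, deficient in DNA damage repair, were treated with compound. Their growth was then compared with that of vehicle-treated cultures to give inhibition.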

[15] = NCI Yeast Anticancer Drug Screen. Data for the rad18 strain (AID 177); details: S. cerevisiae rad18 mutant growth inhibition, stronger effect = higher value
Outline: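 Compounds are applied to a repair-deficient yeast strain, and growth is compared with that of vehicle-treated cultures to give percent inhibition.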

[16] = at 5.0 µM (retest, dose inferred, filed as 0.5)
[17] = at 50.0 µM (retest, dose inferred, filed as 5.0)

Measured: growth inhibition

O=C(CC(C(=O)O)N1CCOCC1)c1ccccc1 (stereo unspecified)
active: [4]; at 100.0 µM 77% | [9]; [16] 81% | [10]; [16] 98% | [11]; at 100.0 µM 71% | [12]; at 100.0 µM 77% | [13]; at 100.0 µM 80% | [15]; at 33.0 µM 80% | [15]; at 100.0 µM 91%
inactive: [1]; at 1.2 µM -1% | [1]; at 3.7 µM -2% | [1]; at 11.0 µM 0% | [1]; at 33.0 µM 12% | [1]; at 100.0 µM 47% | [2]; at 1.2 µM -2% | [2]; at 3.7 µM -1% | [2]; at 11.0 µM 2% | [2]; at 33.0 µM 12% | [2]; at 100.0 µM 43% | [3]; at 1.2 µM -3% | [3]; at 3.7 µM -3% | [3]; at 11.0 µM 1% | [3]; at 33.0 µM 33% | [3]; at 100.0 µM 65% | [4]; at 1.2 µM -3% | [4]; at 3.7 µM 1% | [4]; [16] 13% | [4]; at 11.0 µM 2% | [4]; at 33.0 µM 36% | [4]; [17] 65% | [4]; at 50.0 µM 49% | [5]; at 1.2 µM -6% | [5]; at 3.7 µM -11% | [5]; [16] -2% | [5]; at 11.0 µM 2% | [5]; at 33.0 µM 31% | [5]; [17] 41% | [5]; at 50.0 µM 12.4% | [5]; at 100.0 µM 66% | [6]; at 1.2 µM -3% | [6]; at 3.7 µM -5% | [6]; at 11.0 µM 0% | [6]; at 33.0 µM 3% | [6]; at 100.0 µM 29% | [7]; [16] -6% | [7]; [17] 54% | [7]; at 50.0 µM 3.3% | [8]; at 1.2 µM -4% | [8]; at 3.7 µM -9% | [8]; at 11.0 µM -10% | [8]; at 33.0 µM -2% | [8]; at 100.0 µM 22% | [9]; [17] 17% | [9]; at 50.0 µM -16.2% | [10]; at 1.2 µM -16% | [10]; at 3.7 µM -17% | [10]; at 11.0 µM -8% | [10]; at 33.0 µM 29% | [10]; [17] 60% | [10]; at 50.0 µM 21.3% | [10]; at 100.0 µM 68% | [11]; at 1.2 µM -4% | [11]; at 3.7 µM -3% | [11]; at 11.0 µM 0% | [11]; at 33.0 µM 31% | [12]; at 1.2 µM -3% | [12]; at 3.7 µM -3% | [12]; at 11.0 µM 4% | [12]; at 33.0 µM 37% | [13]; at 1.2 µM 0% | [13]; at 3.7 µM 5% | [13]; at 11.0 µM 19% | [13]; at 33.0 µM 56% | [14]; [16] 10% | [14]; [17] 47% | [14]; at 50.0 µM 47.9% | [15]; at 1.2 µM -1% | [15]; at 3.7 µM 5% | [15]; at 11.0 µM 28%

Nc1ccc(F)cc1S
active: [1]; at 33.0 µM 92% | [1]; at 100.0 µM 99% | [2]; at 100.0 µM 97% | [3]; at 33.0 µM 92% | [3]; at 100.0 µM 98% | [4]; [17] 91% | [4]; at 100.0 µM 98% | [5]; at 33.0 µM 81% | [5]; [17] 99% | [5]; at 50.0 µM 85.8% | [5]; at 100.0 µM 98% | [6]; at 33.0 µM 70% | [6]; at 100.0 µM 97% | [7]; [17] 100% | [7]; at 50.0 µM 80.5% | [8]; at 100.0 µM 94% | [9]; [17] 88% | [9]; at 50.0 µM 85.4% | [10]; at 33.0 µM 73% | [10]; [17] 99% | [10]; at 50.0 µM 87.5% | [10]; at 100.0 µM 98% | [11]; at 33.0 µM 95% | [11]; at 100.0 µM 98% | [12]; at 33.0 µM 83% | [12]; at 100.0 µM 98% | [13]; at 100.0 µM 97% | [14]; [17] 76% | [14]; at 50.0 µM 89.3% | [15]; at 33.0 µM 71% | [15]; at 100.0 µM 97%
inactive: [1]; at 1.2 µM -7% | [1]; at 3.7 µM 1% | [1]; at 11.0 µM 6% | [2]; at 1.2 µM -19% | [2]; at 3.7 µM -19% | [2]; at 11.0 µM -37% | [2]; at 33.0 µM 55% | [3]; at 1.2 µM -15% | [3]; at 3.7 µM -20% | [3]; at 11.0 µM 12% | [4]; at 1.2 µM -23% | [4]; at 3.7 µM -40% | [4]; [16] 16% | [4]; at 11.0 µM -14% | [4]; at 33.0 µM 61% | [4]; at 50.0 µM 51.1% | [5]; at 1.2 µM -16% | [5]; at 3.7 µM -15% | [5]; [16] 9% | [5]; at 11.0 µM 8% | [6]; at 1.2 µM -32% | [6]; at 3.7 µM -18% | [6]; at 11.0 µM -14% | [7]; [16] 31% | [8]; at 1.2 µM -70% | [8]; at 3.7 µM -50% | [8]; at 11.0 µM -24% | [8]; at 33.0 µM 43% | [9]; [16] 46% | [10]; at 1.2 µM -33% | [10]; at 3.7 µM -15% | [10]; [16] 61% | [10]; at 11.0 µM 18% | [11]; at 1.2 µM 4% | [11]; at 3.7 µM -8% | [11]; at 11.0 µM 56% | [12]; at 1.2 µM -20% | [12]; at 3.7 µM -19% | [12]; at 11.0 µM 2% | [13]; at 1.2 µM -16% | [13]; at 3.7 µM -24% | [13]; at 11.0 µM -14% | [13]; at 33.0 µM 46% | [14]; [16] 15% | [15]; at 1.2 µM -28% | [15]; at 3.7 µM -30% | [15]; at 11.0 µM 1%
